The panel holds about 83,000 compounds, 20% with a hit somewhere; the sample as a whole holds those more often.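 Each cell line was grown in a 96-well plate and treated with one concentration of compound for 48 hours. Values below 10 were considered active.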 Values without a mark were called inactive. The source made the active and inactive calls.

In the assay the test system is HL-60(TB) leukemia. The assay is described as follows: NCI-60 one-dose screen, 48 h (100 = growth as untreated, 0 = no growth, -100 = all killed). Conditions: 10 µM unless noted.
`COc1cc(CN(c2ccc(Cl)cc2)C2OC(=O)c3ccccc32)cc(OC)c1OC` (stereo not given): the growth is 21.7%.
As for `CCCCCC/C=C\CCCCCCCCOc1ccc(CCOP(=O)(O)OCC[N+](C)(C)C)cc1`, the growth was -15.1% (active).
For `O=C(NCCCl)Nc1nccnc1OCc1ccc(F)cc1` the value was -18.9% (active); for `CO[C@H]1C[C@@H]2CC[C@@H](C)[C@@](O)(O2)C(=O)C(=O)N2CCCC[C@H]2C(=O)O[C@H]([C@H](C)C[C@@H]2CC[C@@H](OP(C)(C)=O)[C@H](OC)C2)CC(=O)[C@H](C)/C=C(\C)[C@@H](O)[C@@H](OC)C(=O)[C@H](C)C[C@H](C)\C=C/C=C/C=C/1C`, 76.4%.
Consider `Oc1ccc(-c2nc3ccc4[nH]ncc4c3c3c2CCCC3)c2cccnc12`, for which the growth is -8.83% (active).
For `CCOC(=O)c1c(C)nc(C)c(C(=O)OCC)c1-c1cccnc1` the value was 61.1%.
For `Cc1csc2ccc(Cl)cc12` the value was 110%; for `CC1=NN(c2ccccc2Cl)C(=O)/C1=C\c1cn(S(=O)(=O)c2ccc(C)cc2)c2ccccc12`, 114%; for `Cc1csc(Nc2nc(-c3ccc(Cl)cc3)nc(C(Cl)(Cl)Cl)n2)n1`, 69.3%.
For the compound `N#Cc1ccccc1-c1ccc(Cn2c(-c3cscn3)nc3c(Cl)cccc32)cc1`, the growth is 85.8%.
Turning to `COc1ccc(-n2cc(-c3cc(OC)c(OC)c(OC)c3)n(C(C)=O)c2=O)cc1`, the growth is 126%.
In the case of `COc1ccc(-c2cc(-c3ccc(OC)cc3)nc(NCCCNc3ccnc4cc(Cl)ccc34)n2)cc1`, the growth is -37.7% (active).
For `O=C(/C=C/c1cc2ccccc2[nH]c1=O)c1ccc2c(c1)OCO2` the value was 79%; for `CCN(CC)S(=O)(=O)c1ccc(O)c(NC(=O)c2[nH]c(C)c(C(C)=O)c2CCc2ccc(Cl)cc2)c1`, 39.6%; for `COC(=O)[C@H](C(C)C)n1c(=O)c2cc(OC)c(OC)cc2c2cnc3[nH]ccc3c21`, 16.1%.
For `CC[C@@H]1OC(=O)[C@H](C)[C@@H](O[C@H]2C[C@@](C)(OC)[C@@H](O)[C@H](C)O2)[C@H](C)[C@@H](O[C@@H]2O[C@H](C)C[C@H](N(C)C)[C@H]2O)[C@](C)(O)C[C@@H](C)[C@@H]2N[C@@H](COCCOC)O[C@H]([C@H]2C)[C@]1(C)O` the value was 94.2%; for `CC(=O)c1nc2ccccc2n1CCNC(N)=O`, 80.5%; for `COc1ccc(C2CC(n3ccnc3)c3cc(OC)c(OC)c(OC)c32)cc1O` (stereo not given), 83.6%.
Consider `CC(C)(C)c1[nH]nc2c1C(c1cc3ccccc3[nH]c1=O)Nc1cc(C(=O)OCc3ccccc3)ccc1N2` (stereo not given), for which the growth was 54.5%.
For `CC1=CCC(OC(=O)C(C)(O)CCC(O)(C(=O)OC2(C)C=CC(O)(C(C)C)CC2)C(C)C)(C(C)C)CC1` (stereo not given) the value was 110%; for `COc1ccc(C2C(c3ccccc3)C(=O)N2c2cc(OC)c(OC)c(OC)c2)cc1I` (stereo not given), -31.6% (active).
For `O=C(/C=C/c1cccc(Nc2ccnc3cc(Cl)ccc23)c1)c1ccc(Cl)cc1` the value was 47.6%.
For `COc1cccc(-c2nc3sccn3c2-c2ccnc(NCCCNS(=O)(=O)c3ccc(F)cc3)c2)c1` the value was -13.5% (active).
In the case of `COc1ccc2c(c1)N(CCO)C1=C(C(=O)OC1)C2c1cc(OC)c(OC)c(OC)c1` (stereo not given), the growth is -16.7% (active).
`CO[C@H]1/C=C/C=C/C=C/C[C@H](OC(=O)[C@@H](C)NC(=O)C2CCCCC2)[C@H](C)[C@@H](O)/C(C)=C\CCC2=CC(=O)C=C(NC(=O)C1)C2=O`: the growth was -26.6% (active).
The value for `O=C1OCC2=C1C(c1cccc(C(F)(F)F)c1)c1cc3c(cc1N2CCO)OCCO3` (stereo not given) was -29.5% (active).
The value for `Clc1ccc(/C=C/c2ccccn2)cc1` was 99.4%.
In the case of `CCC(C)(c1ccc(O)c(C)c1)c1ccc(O)c(C)c1`, the growth is 128%.
For `S=c1[nH]nc2ccccn12` the value was 59.3%.
With `COc1ccc(C(=O)Nc2ncc(Cc3ccc(Cl)cc3)s2)cc1`, the growth is -11% (active).
The value for `C/C(=N\Nc1cc(C)nc2ccc(Br)cc12)c1ccc([N+](=O)[O-])cc1` was -37.4% (active).
For `COc1ccc(/C=N/NC(=O)CN2CCN(c3cc4c(cc3F)c(=O)c(C(=O)O)cn4C3CC3)CC2)cc1O`, the growth was 92%.
For `COc1cc(/C=C2\COc3ccc(-c4ccccc4)cc3C2=O)cc(OC)c1` the value was 42.9%.
For `CC1=C(C(=O)Nc2ccc(F)cc2)C(c2ccccc2)C2=C(CC(C)(C)CC2=O)N1` (stereo not given) the value was 76%; for `O=C(NOCCO)c1ccc2cncn2c1Nc1ccc(I)cc1F`, 23.5%; for `COc1ccc(CN2CCC(N3CCCC3=O)c3cc(Cl)ccc32)cc1` (stereo not given), 80.2%.
In the case of `Oc1ccc(-c2nc3ccc4[nH]ncc4c3c3c2CCCC3)c(F)c1`, the growth was 0.236% (active).
In the case of `O=C1C(N2CCOCC2)=Cc2cccc3cccc1c23`, the growth was -26% (active).
For `Cc1ccc2nc(CN(CCN(Cc3nc4ccc(C)cc4[nH]3)Cc3nc4ccc(C)cc4[nH]3)Cc3nc4ccc(C)cc4[nH]3)[nH]c2c1` the value was -67.7% (active); for `Cc1c(Cl)cccc1NC(=O)c1sc2nc3c(cc2c1N)CN(Cc1ccccc1)CC3`, -22.9% (active).

(Values after PubChem BioAssay (NCI).)
